GDH-TPI inh = counter-screen for M. tuberculosis FBA inhibitors: GDH-TPI coupled enzymes; GDH-TPI coupled enzyme counterscreen, NADH absorbance; inhibition, % at 4.8 µM; 360,000 tested, 1.2% active; in the data active means inhibition above about 30%;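 further: 0% = DMSO wells and 100% = wells lacking the enzyme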
PrPC TRFRET = inhibitors of human cell surface prion protein PrPC. 370,000 tested, 0.43% active. P04156. inhibition, % at 13.8 µM. TR-FRET read-out; in the data active means inhibition above about 24%; further: 0% = median of the test wells and 100% = reference compound wells
FBA Mtb inh = Mtb fructose-bisphosphate aldolase inhibition. P9WQA3. purified M. tuberculosis FBA, fluorescence read-out. 360,000 tested, 2.3% active. inhibition, % at 1 µM. AID 588726; in the data active means inhibition above about 27%;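 further: 0% = vehicle and 100% = reference inhibitor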
Yp Topo-I inh = Y. pestis Topo-I inhibition via cleavage products; Y. pestis Topo-I cleavage product accumulation, plate reader; activity, % at 10 µM; AID 504884; 360,000 tested, 0.064% active; in the data active means activity above about 50%, passing the limit was not always enough
TcdB GH inh = TcdB glycohydrolase inhibition | TcdB glycohydrolase enzymatic assay, plate reader | inhibition, % at 9.99 µM | 350,000 tested, 0.24% active | AID 652162; in the data active means inhibition above about 10%
The depositor's hits bear a star. The list is not random: actives were taken first. Their share in the collection is about 3.2%.

How did COc1ccc(-n2c(C)cc(/C=C3\C(=N)N4N=C(CC(=O)N5CCOCC5)SC4=NC3=O)c2C)cc1 do in these assays?
GDH-TPI inh: 46*; PrPC TRFRET: -9; FBA Mtb inh: -2; Yp Topo-I inh: 3; TcdB GH inh: 0

Results for Cc1oc2c(CN3CCCC3)c(O)ccc2c(=O)c1Oc1ccccc1Br ?
GDH-TPI inh: 24; PrPC TRFRET: 8; FBA Mtb inh: active; Yp Topo-I inh: -1

What do the screens show for `O=[N+]([O-])c1ccc(NN=Cc2ccco2)nc1`?
GDH-TPI inh: 33*; PrPC TRFRET: -34; FBA Mtb inh: -13; Yp Topo-I inh: 3; TcdB GH inh: 1

What do the screens show for `C[C@H](CO)N1C[C@H](C)[C@H](CN(C)C(=O)C2CC2)Oc2cc(/C=C/c3ccccc3)ccc2S1(=O)=O`?
TcdB GH inh: 2

What do the screens show for `CC(C)C(=O)Nc1ccc2c(c1)C(=O)N(C)[C@H]1CC[C@H](CC(=O)Nc3ccccc3)O[C@H]1CO2`?
TcdB GH inh: 1

Results for CC1(C)CC(=O)/C(=N/Nc2ccc(Cl)cc2)CO1 ?
GDH-TPI inh: 31*; PrPC TRFRET: 13; FBA Mtb inh: -2; Yp Topo-I inh: -5; TcdB GH inh: -1

How did Cc1cc(=O)oc2c(CN3CC(C)OC(C)C3)c(O)c(Cl)cc12 (stereo unspecified) do in these assays?
GDH-TPI inh: -3; PrPC TRFRET: -3; FBA Mtb inh: active; Yp Topo-I inh: -14; TcdB GH inh: 1

How did O=C(NCc1cccc(Cl)c1)c1ccc(-c2cccnc2)c2ccoc12 do in these assays?
GDH-TPI inh: -9; PrPC TRFRET: -3; FBA Mtb inh: 9; Yp Topo-I inh: 10; TcdB GH inh: 1

How did Cc1c(O)ccc(NC(=O)/C=C/c2ccccc2)c1C do in these assays?
GDH-TPI inh: -1; PrPC TRFRET: 3; FBA Mtb inh: 6; Yp Topo-I inh: 1; TcdB GH inh: 17*

Results for CO[C@H]1CN(C)C(=O)c2ccc(NS(=O)(=O)c3c(C)noc3C)cc2OC[C@H](C)NC[C@@H]1C ?
TcdB GH inh: 0

Results for CC(C)NC(=O)N(C)C[C@H]1Oc2ncc(-c3ccc(C(=O)N(C)C)cc3)cc2C(=O)N([C@H](C)CO)C[C@@H]1C ?
TcdB GH inh: 0

How did CNc1nc(-c2ccccc2)cc(C)c1S(C)(=O)=O do in these assays?
GDH-TPI inh: 6; PrPC TRFRET: 0; FBA Mtb inh: active; Yp Topo-I inh: -5; TcdB GH inh: 2

How did Nc1c(C(=O)Nc2ccc3c(c2)OCCO3)nnn1Cc1ccc(Br)cc1 do in these assays?
GDH-TPI inh: -1; PrPC TRFRET: 12; FBA Mtb inh: 1; Yp Topo-I inh: 1; TcdB GH inh: 0

What do the screens show for `CC(C)NC(=O)N[C@@H]1CC[C@@H](CC(=O)NCCN2CCCC2)O[C@@H]1CO`?
TcdB GH inh: 1

Results for COCC(=O)N1CC[C@@H]2[C@H]1c1cc(-c3ccc(F)cc3)ccc1N(C)[C@H]2CO ?
TcdB GH inh: 15*

Results for Oc1ccc(Br)cc1/C=N/Nc1nc(N2CCCCC2)nc(N2CCOCC2)n1 ?
PrPC TRFRET: 3; TcdB GH inh: 1

Results for Cc1noc(C)c1S(=O)(=O)N1CCCC(C(=O)Nc2ccc(Cl)cn2)C1 (stereo unspecified) ?
GDH-TPI inh: 2; PrPC TRFRET: 2; FBA Mtb inh: 75*; Yp Topo-I inh: 11

What do the screens show for `CC(C)(C)N1[C@@H](CC(=O)O)c2cc(C(F)(F)F)ccc2S1(=O)=O`?
GDH-TPI inh: 3; PrPC TRFRET: 3; FBA Mtb inh: -1; Yp Topo-I inh: 4; TcdB GH inh: 12*

Results for Cc1c(-c2cccc(NC(=O)c3ccco3)c2)nc2ncccn12 ?
GDH-TPI inh: 29; PrPC TRFRET: -14; FBA Mtb inh: active; Yp Topo-I inh: 2; TcdB GH inh: 0

How did CN(C)CCCNc1c2ccccc2nc2ccccc12 do in these assays?
GDH-TPI inh: 7; PrPC TRFRET: -21; FBA Mtb inh: 177*; Yp Topo-I inh: -35; TcdB GH inh: 0

Results for C(=N\n1cnnc1)/c1ccc(N2CCOCC2)s1 ?
GDH-TPI inh: 11; PrPC TRFRET: -24; FBA Mtb inh: 8; Yp Topo-I inh: -3

Results for COc1ccc(-c2ccc3c(c2)[C@H]2[C@H](CCN2C(=O)C2CC2)[C@@H](CO)N3C)cc1 ?
TcdB GH inh: 15*

What do the screens show for `Cn1cnc(S(=O)(=O)N[C@H]2CC[C@@H](CC(=O)NCC3CC3)O[C@H]2CO)c1`?
TcdB GH inh: 0

How did Cc1ccc(C(=O)N/N=C\c2ccc(Br)o2)o1 do in these assays?
GDH-TPI inh: 58*; PrPC TRFRET: -9; FBA Mtb inh: -3; Yp Topo-I inh: 8

What do the screens show for `O=c1oc2c(CN3CCOCC3)c(O)c(Cl)cc2c2c1CCC2`?
GDH-TPI inh: 16; PrPC TRFRET: 5; Yp Topo-I inh: -9

Results for O=C([O-])c1ccc(-[n+]2c(-c3ccccc3)cc(-c3ccccc3)cc2-c2ccccc2)cc1 ?
GDH-TPI inh: 21; PrPC TRFRET: -6; FBA Mtb inh: 7; Yp Topo-I inh: 18; TcdB GH inh: 2

Results for Cc1cc(=O)oc2cc(NS(=O)(=O)c3ccc(F)cc3)ccc12 ?
GDH-TPI inh: 52*; PrPC TRFRET: 0; Yp Topo-I inh: 8; TcdB GH inh: 0

How did C[C@@H]1CCCCO[C@H](CN(C)C(=O)c2ccncc2)[C@H](C)CN([C@H](C)CO)C(=O)c2cc(NC(=O)c3ccccc3)ccc2O1 do in these assays?
TcdB GH inh: -2

How did CCOC(=O)c1cc2c(=O)n3ccccc3nc2n(CC2CCCO2)c1=NC(=O)/C=C/c1ccccc1 (stereo unspecified) do in these assays?
GDH-TPI inh: 26; PrPC TRFRET: -20; FBA Mtb inh: active; Yp Topo-I inh: 40; TcdB GH inh: 0

How did Cc1coc2cc3oc(=O)ccc3cc12 do in these assays?
GDH-TPI inh: -1; PrPC TRFRET: 7; FBA Mtb inh: 3; Yp Topo-I inh: 5; TcdB GH inh: 0

Results for COc1ccc(C2=CC(=O)CC(C)(C)C2)cc1OC ?
GDH-TPI inh: 35*; PrPC TRFRET: -7; FBA Mtb inh: 5; Yp Topo-I inh: 1; TcdB GH inh: 1

What do the screens show for `N=C1/C(=C/c2ccco2)C(=O)N=C2SC(CC(=O)N3CCCC3)=NN12`?
GDH-TPI inh: 31*; PrPC TRFRET: -6; FBA Mtb inh: 2; Yp Topo-I inh: 10; TcdB GH inh: 1

Results for CCOc1cc(/C=N/n2c(C)nnc2C)ccc1O ?
GDH-TPI inh: 40*; PrPC TRFRET: 5; FBA Mtb inh: 3; Yp Topo-I inh: -3; TcdB GH inh: 10

How did CCOc1ccc2[nH]c(C(=O)N/N=C/c3ccccc3OC)cc2c1 do in these assays?
GDH-TPI inh: 22; PrPC TRFRET: 10; FBA Mtb inh: 6; Yp Topo-I inh: 0; TcdB GH inh: 2

How did COc1ccc(/C=N/Nc2ncc(C(F)(F)F)cc2Cl)cc1OC do in these assays?
GDH-TPI inh: 41*; PrPC TRFRET: -4; FBA Mtb inh: 6; Yp Topo-I inh: -11; TcdB GH inh: 1

Source: PubChem BioAssay (several laboratories)
